Mcl1-Noxa inh: Mcl-1/Noxa binding inhibitors, primary screen, biochemical, TR-FRET, 1536-well; TR-FRET Mcl-1/Noxa peptide binding, 2 h; inhibition, % at 21.7 µM; 220,000 compounds, 1.5% hits; AID 1022, 2008;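 active means compounds that cut the protein-peptide binding signal by more than 50% relative to plate controls in a single-dose test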;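 further: His-tagged Mcl-1 with rhodamine Noxa BH3 peptide and terbium anti-His antibody; 0% = Mcl-1 plus Noxa peptide wells and 100% = peptide-only wells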
Target sequence (Q07820 whole entry, looked up): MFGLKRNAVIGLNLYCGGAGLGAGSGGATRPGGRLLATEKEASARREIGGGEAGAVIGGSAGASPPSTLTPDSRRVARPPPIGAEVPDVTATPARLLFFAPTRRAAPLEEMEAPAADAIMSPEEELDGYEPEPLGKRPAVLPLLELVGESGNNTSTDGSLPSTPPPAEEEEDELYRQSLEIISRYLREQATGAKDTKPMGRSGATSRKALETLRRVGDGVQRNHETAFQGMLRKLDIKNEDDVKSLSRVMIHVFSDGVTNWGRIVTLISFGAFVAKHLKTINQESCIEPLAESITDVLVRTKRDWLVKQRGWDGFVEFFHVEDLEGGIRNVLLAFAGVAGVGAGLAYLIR
14-3-3 Bad PPI: inhibitors of 14-3-3 zeta/Bad binding, primary screen, biochemical, TR-FRET, bovine 14-3-3 zeta; TR-FRET 14-3-3zeta/Dy647-pBad peptide displacement, 1 h; inhibition, % at 21.7 µM; 220,000 compounds, 0.71% hits;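 active means inhibition above about 70%, limit read from the data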;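 further: 0% = full 14-3-3 plus peptide FRET controls and 100% = background without 14-3-3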
Target sequence (P63103 whole entry, looked up): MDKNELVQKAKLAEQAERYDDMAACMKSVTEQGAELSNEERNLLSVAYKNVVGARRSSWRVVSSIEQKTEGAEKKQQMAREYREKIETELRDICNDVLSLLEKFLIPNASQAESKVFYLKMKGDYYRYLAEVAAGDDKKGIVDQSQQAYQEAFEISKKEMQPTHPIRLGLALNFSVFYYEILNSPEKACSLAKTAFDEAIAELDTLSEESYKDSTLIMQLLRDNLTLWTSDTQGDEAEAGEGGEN
eIF4E-4G inh: eIF4E–eIF4G protein interaction inhibitors, primary screen, biochemical, uHTS, TR-FRET, eIF4GI fragment; TR-FRET eIF4E-eIF4GI(517-606) binding, 2 h; inhibition, % at 21.7 µM; 220,000 compounds, 0.37% hits;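 further: 0% = full FRET control wells and 100% = background wells lacking eIF4GI fragment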
Mcl1-Bid inh: Mcl-1/Bid binding inhibitors, primary screen, biochemical, TR-FRET, 1536-well | TR-FRET Mcl-1/Bid-Dy647 peptide binding | AID 1021, 2008 | inhibition, % at 21.7 µM | 220,000 compounds, 0.97% hits | Induced myeloid leukemia cell differentiation protein Mcl-1 (Homo sapiens), Q07820;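 active means compounds that cut the binding signal by more than half at the single screening dose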;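 further: His-tagged Mcl-1 with europium anti-His antibody binding Bid BH3 peptide; 0% = Mcl-1 plus peptide wells and 100% = peptide-only wells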
p47phox inh: p47phox/p22phox peptide binding inhibitors, primary screen, biochemical, uHTS, NADPH oxidase regulatory subunit. 220,000 compounds, 0.53% hits. inhibition, % at 24.7 µM. Neutrophil cytosol factor 1 (Homo sapiens), P14598. fluorescence polarization, 2 h;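 further: 0% = p47phox with labelled peptide and 100% = labelled peptide alone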
Bim-Mcl-1: inhibitors of Bim peptide binding to Mcl-1, primary screen, biochemical, bead-based flow cytometry, multiplex. Induced myeloid leukemia cell differentiation protein Mcl-1 (Homo sapiens), Q07820. 190,000 compounds, 0.1% hits. Bim peptide-Mcl-1 binding. AID 1009, 2008. inhibition, % at 10 µM; in the data active means inhibition above about 40%;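 further: 0% = no compound tracer wells and 100% = peptide blocker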
The depositor's hits bear a star. An excerpt weighted towards active compounds, which were near 3.3% of everything screened.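 How the source made its calls, unless noted: active means inhibition above about 30% (limit read from the data); inactive means the rest.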

Results for COc1ccc(/C=C/c2cc(C(F)(F)F)on2)cc1 ?
Mcl1-Noxa inh: -25; 14-3-3 Bad PPI: 4; eIF4E-4G inh: 0; Mcl1-Bid inh: -26; p47phox inh: 1

How did Cc1cc(C)c2nc(NC(=O)[C@@H](NC(=O)c3cccc(S(=O)(=O)N4CCOCC4)c3)C(C)C)sc2c1 do in these assays?
Mcl1-Noxa inh: 5; 14-3-3 Bad PPI: -2; eIF4E-4G inh: -6; Mcl1-Bid inh: -6; p47phox inh: -15; Bim-Mcl-1: -2

How did O=C(COC(=O)c1cc(-c2cccs2)nn1-c1ccccc1)Nc1ccc(Cl)c([N+](=O)[O-])c1 do in these assays?
Mcl1-Noxa inh: 2; 14-3-3 Bad PPI: -3; eIF4E-4G inh: 6; Mcl1-Bid inh: -26; p47phox inh: -22; Bim-Mcl-1: -6

What do the screens show for `O=C(/C=C/c1ccc2c(c1)OCO2)Nc1nc(-c2ccc(F)cc2)cs1`?
Mcl1-Noxa inh: 4; 14-3-3 Bad PPI: 5; eIF4E-4G inh: 3; Mcl1-Bid inh: -7; p47phox inh: -6; Bim-Mcl-1: -4

How did COc1ccc(NC(=O)Cc2c(SC)c3ccccc3n2Cc2ccccc2)cc1 do in these assays?
Mcl1-Noxa inh: 78*; 14-3-3 Bad PPI: 3; eIF4E-4G inh: 0; Mcl1-Bid inh: -4; p47phox inh: 9; Bim-Mcl-1: -4

Results for CN(C)S(=O)(=O)c1cccc(-n2sc3ccccc3c2=O)c1 ?
Mcl1-Noxa inh: 32; 14-3-3 Bad PPI: -8; eIF4E-4G inh: 56*; Mcl1-Bid inh: -44; p47phox inh: 93*; Bim-Mcl-1: -3

How did c1ccc2c(c1)oc1c(N3CCOCC3)ncnc12 do in these assays?
Mcl1-Noxa inh: 31; 14-3-3 Bad PPI: 81*; eIF4E-4G inh: -2; Mcl1-Bid inh: 28; p47phox inh: -7; Bim-Mcl-1: -1

Results for COc1c(C)cc(C(=O)C2CCCN(Cc3ccc(Oc4ncccn4)cc3)C2)cc1C (centres undefined) ?
Mcl1-Noxa inh: 15; 14-3-3 Bad PPI: 6; eIF4E-4G inh: 70*; Mcl1-Bid inh: -27; p47phox inh: 13; Bim-Mcl-1: -5

How did NC(=S)N/N=C1\CCSc2ccc(Cl)cc21 do in these assays?
Mcl1-Noxa inh: 11; 14-3-3 Bad PPI: 0; eIF4E-4G inh: -1; Mcl1-Bid inh: -98; p47phox inh: -3

Results for CC(C)CN(C)C(=O)CCc1nnc(Cc2ccc(-c3ccccc3)cc2)o1 ?
Mcl1-Noxa inh: -2; 14-3-3 Bad PPI: -1; eIF4E-4G inh: 2; Mcl1-Bid inh: -39; p47phox inh: -9; Bim-Mcl-1: 3

What do the screens show for `N=C(N)SCc1cn(-c2ccccc2)nc1-c1ccc(Br)cc1`?
Mcl1-Noxa inh: 20; 14-3-3 Bad PPI: 75*; eIF4E-4G inh: 13; Mcl1-Bid inh: -19; p47phox inh: 54*; Bim-Mcl-1: 1

Results for CCCN(Cc1cc(=O)[nH]c2ccccc12)C(=O)CC ?
Mcl1-Noxa inh: -1; 14-3-3 Bad PPI: 76*; eIF4E-4G inh: 5; Mcl1-Bid inh: 3; p47phox inh: 0

How did Oc1ccc(/C=N/Nc2nc(-c3cccnc3)nc3ccccc23)c(O)c1 do in these assays?
Mcl1-Noxa inh: 84*; 14-3-3 Bad PPI: 83*; eIF4E-4G inh: -4; Mcl1-Bid inh: -11; p47phox inh: -30

Results for CN(C)CCCN(C(=O)c1ccc2c(c1)CCCC2)c1nc2c(F)cccc2s1 ?
Mcl1-Noxa inh: 56*; 14-3-3 Bad PPI: -9; eIF4E-4G inh: 7; Mcl1-Bid inh: -10; p47phox inh: 8; Bim-Mcl-1: -5

How did N=c1c(C(=O)NCc2ccc(F)cc2)cc2c(=O)n3ccccc3nc2n1Cc1cccnc1 do in these assays?
Mcl1-Noxa inh: 75*; 14-3-3 Bad PPI: 13; eIF4E-4G inh: -12; Mcl1-Bid inh: 20; p47phox inh: 3; Bim-Mcl-1: 0

What do the screens show for `O=S(=O)(Cc1cc(Cl)nc(-c2ccncc2)n1)c1ccccc1`?
Mcl1-Noxa inh: 81*; 14-3-3 Bad PPI: 16; eIF4E-4G inh: -1; Mcl1-Bid inh: 32; p47phox inh: 6; Bim-Mcl-1: 0

What do the screens show for `CCOC(=O)CNC(=O)N1CCCC(CNS(=O)(=O)Cc2ccccc2)C1` (centres undefined)?
Mcl1-Noxa inh: -6; 14-3-3 Bad PPI: -6; eIF4E-4G inh: 2; Mcl1-Bid inh: -2; p47phox inh: 2; Bim-Mcl-1: 1

What do the screens show for `O=C(Nc1ccc(S(=O)(=O)Nc2ncccn2)cc1)C1=NN(c2ccccc2)C(=O)CC1`?
Mcl1-Noxa inh: 20; 14-3-3 Bad PPI: 11; eIF4E-4G inh: 2; Mcl1-Bid inh: -62; p47phox inh: -28

What do the screens show for `CCCOc1nc(SCCC)nc2c1cnn2-c1ccccc1`?
Mcl1-Noxa inh: -23; 14-3-3 Bad PPI: -8; eIF4E-4G inh: -1; Mcl1-Bid inh: -2; p47phox inh: -9

How did Cc1ccc(NC(=O)c2cc(N3C(=O)CCC3=O)ccc2N2CCOCC2)cc1 do in these assays?
Mcl1-Noxa inh: 2; 14-3-3 Bad PPI: -7; eIF4E-4G inh: -1; Mcl1-Bid inh: -4; p47phox inh: 0; Bim-Mcl-1: 0

Results for O=C(Nc1ccccc1)c1nc2ccccc2s1 ?
Mcl1-Noxa inh: 27; 14-3-3 Bad PPI: 5; eIF4E-4G inh: 2; Mcl1-Bid inh: -5; p47phox inh: 0; Bim-Mcl-1: -8

What do the screens show for `CCC1(C)Cc2ccccc2/C(=C/C(=O)N2CCCCC2)N1` (centres undefined)?
Mcl1-Noxa inh: 9; 14-3-3 Bad PPI: 77*; eIF4E-4G inh: 4; Mcl1-Bid inh: -84; p47phox inh: -1; Bim-Mcl-1: -1

What do the screens show for `O=C(NCCCN1CCOCC1)c1ccccc1`?
Mcl1-Noxa inh: 14; 14-3-3 Bad PPI: 81*; eIF4E-4G inh: 1; Mcl1-Bid inh: 23; p47phox inh: 2; Bim-Mcl-1: 3

Results for Cc1cc(NC(=O)COC(=O)[C@@H](NS(=O)(=O)c2ccc(Br)cc2)C(C)C)no1 ?
Mcl1-Noxa inh: -9; 14-3-3 Bad PPI: 2; eIF4E-4G inh: -9; Mcl1-Bid inh: -3; p47phox inh: 3

Results for O=C(COC(=O)c1ccc2[nH]c3c(c2c1)CCCC3)Nc1ccccc1 ?
Mcl1-Noxa inh: 8; 14-3-3 Bad PPI: 5; eIF4E-4G inh: 1; Mcl1-Bid inh: -15; p47phox inh: -18; Bim-Mcl-1: 0

What do the screens show for `[O-]/C(=C(\C(=S)Nc1cccc2ccccc12)[n+]1ccccc1)c1cccs1`?
Mcl1-Noxa inh: 24; 14-3-3 Bad PPI: 84*; eIF4E-4G inh: -5; Mcl1-Bid inh: -50; p47phox inh: -18; Bim-Mcl-1: 3

Bioassay records (PubChem)
